What all share (assay): NCI-60 one-dose screen, 48 h (100 = growth as untreated, 0 = no growth, -100 = all killed)
In one assay the test system is EKVX NSCLC. As to conditions: 10 µM unless noted.
Another assay has as its system SN12C renal. As to conditions: 10 µM unless noted.
In a further assay the test system is UO-31 renal. To be noted: 10 µM unless noted.
Another assay deals with TK-10 renal. As to conditions: 10 µM unless noted.
A further assay has as its system ACHN renal. As to conditions: 10 µM unless noted.
Another assay concerns CAKI-1 renal. As to conditions: 10 µM unless noted.
For a further assay, the system named is A498 renal. As to conditions: 10 µM.
In the next assay the test system is HL-60(TB) leukemia. As to conditions: 10 µM unless noted.
In another assay the test system is CCRF-CEM leukemia. To be noted: 10 µM unless noted.
A further assay deals with MOLT-4 leukemia. As to conditions: 10 µM unless noted.
For the next assay, the system named is SR leukemia. As to conditions: 10 µM unless noted.
In another assay the test system is RPMI-8226 leukemia. As to conditions: 10 µM unless noted.
The subject of the next assay is OVCAR-8 ovarian. To be noted: 10 µM unless noted.
In a further assay the test system is OVCAR-5 ovarian. To be noted: 10 µM unless noted.
Another assay concerns OVCAR-4 ovarian. To be noted: 10 µM unless noted.
The subject of a further assay is SK-OV-3 ovarian. To be noted: 10 µM unless noted.
The subject of another assay is IGROV1 ovarian. As to conditions: 10 µM unless noted.
Another assay deals with OVCAR-3 ovarian. As to conditions: 10 µM unless noted.
The subject of another assay is HS 578T breast. To be noted: 10 µM unless noted.
Another assay deals with SK-MEL-2 melanoma. To be noted: 10 µM unless noted.

The panel holds about 83,000 compounds, 20% with a hit somewhere; the sample as a whole holds those more often.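 Results are percent growth after 48 hours of single-concentration exposure. 100 means growth as in untreated cells, lower positive values show inhibition; negative values down to -100 show cell death.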 Unmarked numbers belong to inactive results. Activity calls are given as the source filed them. The calls were made as follows: active = growth percent below 10; inactive = the rest.

Regarding `OCc1ccc2c(c1)OCO2`, the growth in the assay on EKVX NSCLC is 96.3%; in the assay with SN12C renal, 101%; in the assay with UO-31 renal, 88%; with TK-10 renal it was 91.7%; in the assay with ACHN renal, 104%; with CAKI-1 renal, 93.2%. Besides, the growth was 111% with A498 renal; 96.1% in the assay on HL-60(TB) leukemia; 102% in the assay with CCRF-CEM leukemia; 91.9% with MOLT-4 leukemia; 95.5% with SR leukemia; 102% in the assay with RPMI-8226 leukemia. For the same compound, the growth in the assay with OVCAR-8 ovarian was 95.7%; in the assay with OVCAR-5 ovarian it was 97%; with OVCAR-4 ovarian, 101%; in the assay with SK-OV-3 ovarian, 95.6%; with IGROV1 ovarian, 106%; in the assay with OVCAR-3 ovarian, 107%. For the same compound, the growth with HS 578T breast was 97.1%.

In the case of `C=C1C(=O)O[C@H]2[C@H]1CC/C(COC(=O)C(=O)c1cn(Cc3ccccc3)c3ccccc13)=C\CC[C@@]1(C)O[C@@H]21`, the growth with EKVX NSCLC is -40.7% (active); in the assay on SN12C renal, -70.3% (active); in the assay with UO-31 renal it was -91.3% (active); in the assay on TK-10 renal, -62.2% (active); in the assay on ACHN renal, -61.5% (active); in the assay on CAKI-1 renal it was -34.6% (active). Further, the growth is 52.4% with A498 renal; -26.6% (active) in the assay on HL-60(TB) leukemia; -30.6% (active) with CCRF-CEM leukemia; -17.3% (active) with MOLT-4 leukemia; 4.96% (active) with SR leukemia; -36.2% (active) in the assay with RPMI-8226 leukemia. In addition, the growth in the assay with OVCAR-8 ovarian is -2.2% (active); in the assay with OVCAR-5 ovarian, -32.6% (active); in the assay on OVCAR-4 ovarian, 7.79% (active); in the assay on SK-OV-3 ovarian it was 86.9%; with IGROV1 ovarian it was -85.5% (active); in the assay with OVCAR-3 ovarian it was -82.7% (active). Further, in the assay on HS 578T breast, the growth is 5.95% (active).

As for `CC(=O)O[C@H]1C(=O)[C@@]2(C)[C@H]([C@H](OC(=O)c3ccccc3)[C@]3(O)C[C@H](OC(=O)[C@H](OC(=O)OC[C@H]4COC(C)(C)O4)[C@@H](NC(=O)c4ccccc4)c4ccccc4)C(C)=C1C3(C)C)[C@]1(OC(C)=O)CO[C@@H]1C[C@@H]2O`, the growth in the assay with EKVX NSCLC is 27.1%; with SN12C renal, 22.5%; with UO-31 renal, 33.8%; with TK-10 renal it was 25.6%; with ACHN renal, 34.5%; with CAKI-1 renal it was 20.7%. Moreover, the growth was 21.1% in the assay on A498 renal; 3.13% (active) in the assay on HL-60(TB) leukemia; 17% in the assay with CCRF-CEM leukemia; 11.7% in the assay on MOLT-4 leukemia; 17.9% with SR leukemia; 6.27% (active) in the assay on RPMI-8226 leukemia. For the same compound, the growth with OVCAR-5 ovarian was 6.17% (active); in the assay on OVCAR-4 ovarian it was 55.6%; with SK-OV-3 ovarian it was 22.2%; in the assay with OVCAR-3 ovarian it was 6.13% (active); in the assay on HS 578T breast, 3.36% (active).

With `COC(=O)[C@@]1(O)C[C@H]2O[C@]1(C)n1c3ccccc3c3c4c(c5c6ccccc6n2c5c31)C(=O)NC4`, the growth in the assay with EKVX NSCLC was -30.9% (active); in the assay on SN12C renal, -47.2% (active); with UO-31 renal, -57.9% (active); with TK-10 renal it was -86.3% (active); with ACHN renal, -27.3% (active); in the assay with CAKI-1 renal, -97.5% (active). Also, the growth was -96.6% (active) with A498 renal; -44.5% (active) with HL-60(TB) leukemia; 0.604% (active) in the assay on CCRF-CEM leukemia; -31% (active) in the assay with MOLT-4 leukemia; -18.3% (active) in the assay on SR leukemia; -39.6% (active) with RPMI-8226 leukemia. Moreover, the growth is -43.6% (active) in the assay on OVCAR-8 ovarian; -11.6% (active) with OVCAR-5 ovarian; -51% (active) in the assay on OVCAR-4 ovarian; -33.8% (active) in the assay on SK-OV-3 ovarian; -19.2% (active) in the assay on OVCAR-3 ovarian.

In the case of `NC(=O)CNc1ccc([As]=[As]c2ccc(NCC(N)=O)cc2)cc1` (configuration not stated), the growth with EKVX NSCLC is 23.1%; in the assay on SN12C renal, 34%; with UO-31 renal it was 54.4%; in the assay on TK-10 renal it was 58.1%; in the assay on ACHN renal, 71.2%; with CAKI-1 renal, 12.5%. The growth in the assay on A498 renal is 58.1%; in the assay on HL-60(TB) leukemia it was 19.8%; with CCRF-CEM leukemia, 10.9%; in the assay on MOLT-4 leukemia it was 58.8%; in the assay with SR leukemia, 14%; with RPMI-8226 leukemia, 13.5%. The growth in the assay on OVCAR-8 ovarian is 61.2%; in the assay on OVCAR-5 ovarian, 74.6%; in the assay with OVCAR-4 ovarian, 60.6%; with SK-OV-3 ovarian, 93.7%; with IGROV1 ovarian it was 8.16% (active); in the assay on OVCAR-3 ovarian, -41.5% (active). The growth in the assay with HS 578T breast is 10.5%.

Consider `C[C@]12CC[C@H]3[C@@H](CC[C@]4(O)C[C@@H](O[C@@H]5O[C@H](CO)[C@@H](O[C@@H]6OC[C@@H](O)[C@H](O)[C@H]6O)[C@H](O)[C@H]5O)CC[C@]34C=O)[C@@]1(O)CC[C@@H]2C1=CC(=O)OC1`, for which the growth in the assay on EKVX NSCLC is -59.9% (active); in the assay on SN12C renal it was -32.1% (active); in the assay on UO-31 renal it was 6.18% (active); in the assay with TK-10 renal, -6.98% (active); in the assay with ACHN renal, -34.3% (active); with CAKI-1 renal it was -5.08% (active). Further, the growth in the assay with A498 renal is -9.04% (active); in the assay with CCRF-CEM leukemia it was -14.5% (active); in the assay with MOLT-4 leukemia, -36.3% (active); in the assay on SR leukemia, -31.7% (active); in the assay with RPMI-8226 leukemia, 10%; with OVCAR-8 ovarian, 2.06% (active). Also, the growth with OVCAR-5 ovarian is 31.1%; in the assay with OVCAR-4 ovarian it was 2.78% (active); with SK-OV-3 ovarian, -3.1% (active); with IGROV1 ovarian it was 18.6%; in the assay with OVCAR-3 ovarian it was -34.5% (active); in the assay with HS 578T breast, 8.83% (active).

Take `[Au+].[N-]=C=O.c1ccc(CN2[CH-]N(Cc3ccccc3)C(c3ccccc3)=C2c2ccccc2)cc1`: the growth in the assay on SK-MEL-2 melanoma is 84.5%; in the assay with SN12C renal, 74%; with UO-31 renal, 74.5%; in the assay with TK-10 renal, 104%; in the assay with ACHN renal it was 93.2%; in the assay on A498 renal, 112%. Besides, the growth was 66.8% with CCRF-CEM leukemia; 76.1% in the assay with MOLT-4 leukemia; 63.9% with RPMI-8226 leukemia; 98.9% in the assay with OVCAR-8 ovarian; 145% in the assay on OVCAR-5 ovarian; 79.7% in the assay on OVCAR-4 ovarian. Also, the growth in the assay with SK-OV-3 ovarian was 96.8%; with IGROV1 ovarian it was 81.1%; in the assay with OVCAR-3 ovarian it was 82.6%; with HS 578T breast, 84.4%.

In the case of `CCC1(C)CC(CCNCc2ccccc2O)(c2ccc(C)cc2)CCO1` (configuration not stated), the growth in the assay on SK-MEL-2 melanoma was 104%; in the assay with SN12C renal, 105%; with TK-10 renal, 106%; in the assay with ACHN renal it was 102%; in the assay with CAKI-1 renal, 106%; with A498 renal, 103%. In addition, the growth is 97.3% in the assay with HL-60(TB) leukemia; 103% in the assay on CCRF-CEM leukemia; 101% in the assay with MOLT-4 leukemia; 96% in the assay with SR leukemia; 98.2% in the assay with RPMI-8226 leukemia; 103% in the assay with OVCAR-8 ovarian. Moreover, the growth was 100% in the assay on OVCAR-5 ovarian; 100% in the assay with OVCAR-4 ovarian; 112% with SK-OV-3 ovarian; 95.6% with IGROV1 ovarian; 105% with OVCAR-3 ovarian; 104% in the assay with HS 578T breast.

With `C[C@@H]1C[C@@]2(C)[C@@H](CC[C@@H]3[C@@H]2CC[C@]2(C)C(=O)CC[C@@H]32)CC1=O`, the growth in the assay with EKVX NSCLC was 86.5%; with SN12C renal, 103%; in the assay with UO-31 renal it was 96.3%; with TK-10 renal, 94%; with ACHN renal, 103%; in the assay with CAKI-1 renal, -30.7% (active). Besides, the growth with A498 renal was 71.9%; in the assay on HL-60(TB) leukemia, 74.6%; with CCRF-CEM leukemia, 83.7%; in the assay on MOLT-4 leukemia, 66.2%; with SR leukemia, 108%; with RPMI-8226 leukemia, 137%. Further, the growth with OVCAR-8 ovarian is 62.6%; in the assay with OVCAR-5 ovarian, 93.6%; with OVCAR-4 ovarian it was 103%; in the assay on SK-OV-3 ovarian it was 120%; in the assay on IGROV1 ovarian it was 76.7%; with OVCAR-3 ovarian it was 112%. Moreover, the growth with HS 578T breast was 81.2%.

(Values after PubChem BioAssay (NCI).)
